# According to the supplement of paper PMC6555819:
# Tested on: PXR:RXRa (NR concentration 270 nM, RXRa partner concentration 90 nM)
# Assay: PBM binding z-score (relative to random genomic background probes); higher = stronger binding; sequences stand for … in GC…GCGATTGACAGCGTAGAATGAAGG
# Outline: (§1)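 Custom Agilent 4×180K protein-binding microarrays carried double-stranded probes. Their 34-nt variable regions held direct-repeat seeds, single-nucleotide variants, half-site ablations and random human genomic background sequences. Arrays were incubated 1 h with ligand-free nuclear receptor dimers in PBS pH 7.4, 2% milk, 0.02% Triton X-100, 1 mM DTT, 0.2 mg/mL BSA and 0.4 mg/ml salmon testes DNA. Antibodies against each partner (one per run) detected binding, and scanned fluorescence was regression-normalized. Binding z-scores use random background probes as reference.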
row,Sequence,PBM binding z-score
1,AGAATCAGGTTATTAAGATCAGGGAATTGCGGTC,0.516
2,TCGAGTAGGTTAGGGGTATTCAGAATGGCGTCGA,0.383
3,CCTACTGGGCCCTTCAGAGGTCATTGATCATATG,4.97
4,GAGACTGGGGCAAAGCAGGTTACCATAAGGTTGG,0.725
5,CCCACTGGGCCACGAAAGGTCATTGATTCAGTGA,5.57
6,CCAGACAGGTGAGAAGGTCACTCAGCCTCGATTA,3.25
7,ATCGAAAGCTCGTGAGGTGAGTATACAGAAAGGC,-0.403
8,TCTAGTTGGTCAAAGGTCACACATTCGAAATGCG,5.8
9,TAGCGTAGGTCAGATCGGGCCAGTATACGCTATA,1.48
10,TCTGGTAGATCAAAGGTTAAGAAAGCCGAAGCCT,1.97
11,CGTCCAAGGTCAAGGTCAGTCAAAGAGACTCGAA,4.99
12,TCATATAGGTAAAGGTGAAAGTCGAACGATATGA,1.13
13,ACAGACAGGTGAGTGAAGGCAACTCAGCTGGACG,-0.299
14,AGAATGAGGTTATTAAGCTCAGGGAATTGCGGTC,0.757
15,CGTCCAAGGTAAGCAGGTCAGTGAAAGCGACGTG,0.192
16,ACTAGTTTGTCAGCTGAGGTCACACACAATTCGG,4.87
17,TCTTGTAGATCAGCAGGTTCAGAAAGCTGGCCAA,0.644
18,ACAGACAGGTGAGTGAAGGAAACTCAGCTGGACG,-0.793
19,TCTTGTAGATCAAAAGAGGTTAAGAAAGTGCGCT,2.86
20,TTACCGAGGTGAAGGTCGTTGATCCCTCTGTAGA,1.72

row,Sequence,PBM binding z-score
1,CCGAGTAGGTTATGAGGCATTCAGGCAACGGTGA,-0.101
2,CGAACTAGGTCATGCAGGACAGTGAATACATTGA,1.34
3,CGTCCAAGGTGAGAGAGGTCAGTGAATGCCGAGT,3.75
4,ACACGGAGGACAAAGGTCAGAGCTACGCCAGTGA,3.92
5,AGTCAAAGTTCGTCTAGGTAACGTAAGATATGCT,1.99
6,AAAACAGGGTCACTAGGCCAGAGTAGGTACGAAT,3.58
7,ACAGACAGGTGAGTGAAGGTAATTCAGCTGGACG,-0.2
8,ATCTCTAGGTAACCAAGTTCAATGAATGCCGAAC,2.72
9,GGAACGAGGGCAAGTTGATAGCGGAGTTTGATGG,0.392
10,ACCATTAGTTGAGACGAGGGCAACCGATAGGTTG,1.5
11,ATATGTAGGTTATCGGTTCATTCAGTTTGCGCAT,3.48
12,AGAATGAGGTTAAGAACAGGGAAACAGAATACAT,1.13
13,TCTCGGAGGCCACGAAAGGTCAGAGCTCGACATC,4.58
14,TCTAGTTGGTCAAAGGTCATACACTCGAAATGCG,6.04
15,CTAACTAGGTCAAGGACAGTGAATCTCCGCACGC,1.21
16,TTGCCTAGGTCAGATCGGGCCAGTATACGCTATA,1.47
17,ACTACTTGGTCAGCTGAGGTCACACACAATTCGG,5.72
18,CGTCCAAGGTCAGCAAGTCAGTGAAAGCGACGTG,2.38
19,CCTTTCGGGTCACGAGGTTATAGCACGACGAGCG,4.93
20,CGTCAAAATTCAACTAAGGTAACGTAAAGCACGC,0.326

# Tested on: PXR homodimer (NR concentration 270 nM)
# Assay: as above
# Outline: as §1
row,Sequence,PBM binding z-score
1,AGAATCAGGTTATTAAGATCAGGGAATTGCGGTC,0.602
2,TCGAGTAGGTTAGGGGTATTCAGAATGGCGTCGA,0.362
3,CCTACTGGGCCCTTCAGAGGTCATTGATCATATG,1.92
4,GAGACTGGGGCAAAGCAGGTTACCATAAGGTTGG,0.197
5,CCCACTGGGCCACGAAAGGTCATTGATTCAGTGA,1.48
6,CCAGACAGGTGAGAAGGTCACTCAGCCTCGATTA,1.11
7,ATCGAAAGCTCGTGAGGTGAGTATACAGAAAGGC,-0.674
8,TCTAGTTGGTCAAAGGTCACACATTCGAAATGCG,1.55
9,TAGCGTAGGTCAGATCGGGCCAGTATACGCTATA,-0.976
10,TCTGGTAGATCAAAGGTTAAGAAAGCCGAAGCCT,0.168
11,CGTCCAAGGTCAAGGTCAGTCAAAGAGACTCGAA,1.7
12,TCATATAGGTAAAGGTGAAAGTCGAACGATATGA,-0.047
13,ACAGACAGGTGAGTGAAGGCAACTCAGCTGGACG,-0.329
14,AGAATGAGGTTATTAAGCTCAGGGAATTGCGGTC,-0.286
15,CGTCCAAGGTAAGCAGGTCAGTGAAAGCGACGTG,-0.446
16,ACTAGTTTGTCAGCTGAGGTCACACACAATTCGG,2.34
17,TCTTGTAGATCAGCAGGTTCAGAAAGCTGGCCAA,-0.241
18,ACAGACAGGTGAGTGAAGGAAACTCAGCTGGACG,-0.677
19,TCTTGTAGATCAAAAGAGGTTAAGAAAGTGCGCT,0.102
20,TTACCGAGGTGAAGGTCGTTGATCCCTCTGTAGA,0.178

row,Sequence,PBM binding z-score
1,CCGAGTAGGTTATGAGGCATTCAGGCAACGGTGA,-0.42
2,CGAACTAGGTCATGCAGGACAGTGAATACATTGA,0.687
3,CGTCCAAGGTGAGAGAGGTCAGTGAATGCCGAGT,2.87
4,ACACGGAGGACAAAGGTCAGAGCTACGCCAGTGA,0.625
5,AGTCAAAGTTCGTCTAGGTAACGTAAGATATGCT,1.83
6,AAAACAGGGTCACTAGGCCAGAGTAGGTACGAAT,0.329
7,ACAGACAGGTGAGTGAAGGTAATTCAGCTGGACG,-0.191
8,ATCTCTAGGTAACCAAGTTCAATGAATGCCGAAC,3.6
9,GGAACGAGGGCAAGTTGATAGCGGAGTTTGATGG,0.189
10,ACCATTAGTTGAGACGAGGGCAACCGATAGGTTG,0.41
11,ATATGTAGGTTATCGGTTCATTCAGTTTGCGCAT,11.4
12,AGAATGAGGTTAAGAACAGGGAAACAGAATACAT,0.635
13,TCTCGGAGGCCACGAAAGGTCAGAGCTCGACATC,-0.146
14,TCTAGTTGGTCAAAGGTCATACACTCGAAATGCG,3.03
15,CTAACTAGGTCAAGGACAGTGAATCTCCGCACGC,0.296
16,TTGCCTAGGTCAGATCGGGCCAGTATACGCTATA,-0.653
17,ACTACTTGGTCAGCTGAGGTCACACACAATTCGG,1.85
18,CGTCCAAGGTCAGCAAGTCAGTGAAAGCGACGTG,0.119
19,CCTTTCGGGTCACGAGGTTATAGCACGACGAGCG,0.795
20,CGTCAAAATTCAACTAAGGTAACGTAAAGCACGC,0.413
